According to PubChem BioAssay:
Where a SMILES comes first, the peptide text is derived from it.

What was measured:
[1] = tested on: Botulinum neurotoxin type F light chain protease (Clostridium botulinum); test: Botulinum neurotoxin type F light chain protease inhibition, multiplex microsphere flow cytometry, validation set (AID 588459); settings: multiplex microsphere protease substrate cleavage assay, at 10 µM, hits give high values
[2] = biological target: Botulinum neurotoxin type A (Clostridium botulinum) (UniProt P0DPI0); test: BoNT/A light chain protease inhibitors, biochemical, multiplex microsphere flow cytometry, validation set (AID 588460); settings: at 10 µM, hits give high values
[3] = biological target: Lethal factor (Bacillus anthracis) (UniProt P15917); test: Lethal factor protease inhibitors, Bacillus anthracis, multiplex microsphere cleavage assay, validation set (AID 588461); settings: flow cytometry, at 10 µM, hits give high values

Measured: inhibition

Sequence of Lethal factor (Bacillus anthracis) (P15917 whole entry, looked up): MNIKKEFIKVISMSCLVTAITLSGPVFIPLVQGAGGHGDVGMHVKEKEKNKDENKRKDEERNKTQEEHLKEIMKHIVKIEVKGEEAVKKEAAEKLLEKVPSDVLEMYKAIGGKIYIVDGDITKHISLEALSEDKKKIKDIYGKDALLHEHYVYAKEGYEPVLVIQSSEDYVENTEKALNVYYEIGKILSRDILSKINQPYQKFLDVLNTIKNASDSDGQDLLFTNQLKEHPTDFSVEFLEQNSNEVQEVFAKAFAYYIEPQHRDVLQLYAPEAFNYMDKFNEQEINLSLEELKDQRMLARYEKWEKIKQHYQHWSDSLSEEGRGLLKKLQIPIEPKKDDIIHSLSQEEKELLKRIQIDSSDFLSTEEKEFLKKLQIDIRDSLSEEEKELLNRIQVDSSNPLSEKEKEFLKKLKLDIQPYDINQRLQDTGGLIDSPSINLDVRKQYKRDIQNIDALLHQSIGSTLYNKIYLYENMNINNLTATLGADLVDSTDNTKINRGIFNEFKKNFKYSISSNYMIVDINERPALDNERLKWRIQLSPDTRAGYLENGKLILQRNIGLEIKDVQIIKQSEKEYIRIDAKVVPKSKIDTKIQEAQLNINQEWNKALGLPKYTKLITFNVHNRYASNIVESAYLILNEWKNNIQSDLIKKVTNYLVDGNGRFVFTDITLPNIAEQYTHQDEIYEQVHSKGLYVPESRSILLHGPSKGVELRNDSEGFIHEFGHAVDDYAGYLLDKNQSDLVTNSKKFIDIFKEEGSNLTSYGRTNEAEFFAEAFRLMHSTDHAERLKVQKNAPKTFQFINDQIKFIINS
Sequence of Botulinum neurotoxin type A (Clostridium botulinum) (P0DPI0 whole entry, looked up): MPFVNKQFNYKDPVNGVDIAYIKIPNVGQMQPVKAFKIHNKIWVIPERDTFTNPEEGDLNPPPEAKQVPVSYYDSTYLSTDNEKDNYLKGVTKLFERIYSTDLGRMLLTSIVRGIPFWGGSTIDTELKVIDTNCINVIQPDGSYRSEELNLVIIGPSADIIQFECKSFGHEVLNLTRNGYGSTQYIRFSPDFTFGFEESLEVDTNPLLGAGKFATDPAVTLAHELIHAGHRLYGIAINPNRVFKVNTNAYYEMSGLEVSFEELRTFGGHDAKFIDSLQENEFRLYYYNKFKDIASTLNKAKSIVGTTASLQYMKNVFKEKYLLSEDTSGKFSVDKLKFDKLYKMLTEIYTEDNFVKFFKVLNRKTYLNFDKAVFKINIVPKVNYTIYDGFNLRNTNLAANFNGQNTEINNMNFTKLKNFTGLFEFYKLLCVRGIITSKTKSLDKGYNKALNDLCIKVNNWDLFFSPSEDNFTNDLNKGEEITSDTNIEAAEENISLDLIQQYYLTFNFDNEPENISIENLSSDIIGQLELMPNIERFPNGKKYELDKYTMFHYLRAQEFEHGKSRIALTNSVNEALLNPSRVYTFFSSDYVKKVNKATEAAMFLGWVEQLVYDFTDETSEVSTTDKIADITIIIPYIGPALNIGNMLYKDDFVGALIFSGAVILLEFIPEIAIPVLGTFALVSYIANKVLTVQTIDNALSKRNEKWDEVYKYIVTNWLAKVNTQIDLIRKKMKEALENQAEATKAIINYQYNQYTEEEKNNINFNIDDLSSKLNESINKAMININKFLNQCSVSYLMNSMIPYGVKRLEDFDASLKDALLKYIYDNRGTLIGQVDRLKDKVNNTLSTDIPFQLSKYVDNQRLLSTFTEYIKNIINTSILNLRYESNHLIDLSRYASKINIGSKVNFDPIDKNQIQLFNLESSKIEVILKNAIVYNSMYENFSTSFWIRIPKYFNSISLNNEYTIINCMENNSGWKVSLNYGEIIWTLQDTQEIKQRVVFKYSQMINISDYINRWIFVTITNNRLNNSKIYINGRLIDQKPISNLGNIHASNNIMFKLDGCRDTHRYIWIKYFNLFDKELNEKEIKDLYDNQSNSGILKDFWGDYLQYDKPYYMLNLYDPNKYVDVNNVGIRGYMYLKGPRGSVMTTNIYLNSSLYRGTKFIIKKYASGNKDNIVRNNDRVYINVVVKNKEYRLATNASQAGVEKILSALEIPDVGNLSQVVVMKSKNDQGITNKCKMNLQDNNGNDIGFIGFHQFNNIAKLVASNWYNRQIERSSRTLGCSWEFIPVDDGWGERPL

COc1c(C=O)c(CCN(C)C(=O)c2ccc(F)cc2)cc2c1OCO2
inactive: [1] 3% | [2] -1.5% | [3] -4.4%

O=C(CCc1c[nH]c2ccccc12)NCc1ccco1
inactive: [1] 2.9% | [2] 0.2% | [3] 5.8%

COc1cccc2c(=O)c(C/C=C(/C)Cl)c(C)[nH]c12
inactive: [1] 1.2% | [2] -1.6% | [3] 3.4%

Cc1ccc(S(=O)(=O)NC(C(=O)Oc2ccc3c(C(F)(F)F)cc(=O)oc3c2)c2ccccc2)cc1 (configuration not stated)
inactive: [1] 1.6% | [2] 1.4% | [3] -1.3%

O=C(NCCc1c[nH]c2ccccc12)OCCSS(=O)(=O)O
inactive: [1] -4.5% | [2] -0.2% | [3] 3.7%

CC(C)c1ccc2[nH]c3c(c2c1)CCCC3=O
inactive: [1] 0.3% | [2] -0.8% | [3] -3.4%

COc1ccc(CC(=O)Nc2cccc(C(=O)Nc3ccccc3C(=O)O)c2)cc1OC
inactive: [1] -5.3% | [2] -3.3% | [3] 1.8%

O=C(/C=C/c1ccccc1)c1ccccc1
inactive: [1] -1.7% | [2] -0.6% | [3] -0.6%

Cc1ccc(S(=O)(=O)Nc2ccc(S(=O)(=O)Nc3cc(C)nc(C)n3)cc2)cc1
inactive: [1] -1.8% | [2] 0.6% | [3] 0.7%

OCCOCCN1CCN(C(c2ccccc2)c2ccc(Cl)cc2)CC1 (configuration not stated)
inactive: [1] 0.1% | [2] -1.8% | [3] 1.1%

CC(=O)c1cccc2c(O)c(C3=Nc4ccccc4C3=O)[nH]c12
inactive: [1] -2.1% | [2] 0.6% | [3] 6.7%

CCOC(=O)Nc1ccc2c(c1)N(C(=O)CCN1CCOCC1)c1ccccc1S2
inactive: [1] -1.6% | [2] -1.4% | [3] 0.2%

O=C(O)CCCNc1ccc(S(=O)(=O)Nc2ccccc2C(=O)O)cc1C(=O)O
inactive: [1] 1.6% | [2] 1.7% | [3] 10%

CC1(C)Cc2nc3sc4c(=O)n(CC(N)=O)cnc4c3cc2CO1
inactive: [1] -0.6% | [2] 1.1% | [3] -3.8%

CN(Cc1c(C(=O)N(C)Cc2ccccc2)nc2ccccn12)CC1Cc2ccccc2O1 (configuration not stated)
inactive: [1] 4.4% | [2] 0.4% | [3] -5.9%

CCc1cc2c(=O)c(-c3nc(C)cs3)coc2cc1OC(C)C(=O)NCCO (configuration not stated)
inactive: [1] -3.3% | [2] -0.8% | [3] -2.1%

O=C(c1ccc(Cl)cc1)C1CCCN(Cc2ccc(Oc3ncccn3)cc2)C1 (configuration not stated)
inactive: [1] 2.2% | [2] -1.2% | [3] -3.2%

C=CCOc1ccc(C(=O)CC)cc1OC
inactive: [1] 0.6% | [2] -0.5% | [3] -1.9%

C=CCc1cc(Cl)ccc1OCCOCCN(C)C
inactive: [1] -0.1% | [2] -1.3% | [3] -1.2%

NC12CC3CC(C1)CC(O)(C3)C2
inactive: [1] 4.4% | [2] -0.4% | [3] -0.7%

C[C@@H]1C[C@H](Nc2ccccc2)c2ccccc2N1C(=O)c1cccnc1
inactive: [1] 1% | [2] 1% | [3] -2.9%

CC(=O)[C@H]1CC[C@H]2[C@@H]3C[C@H](C)C4=CC(=O)CC[C@]4(C)[C@H]3[C@@H](O)C[C@]12C
inactive: [1] 5.1% | [2] 0.9% | [3] -8.6%

O=C(O)CC(O)C(=O)O (configuration not stated)
inactive: [1] -3.1% | [2] -0.9% | [3] 3.8%

COc1c2occc2c(OC)c2c(=O)cc(C(F)(F)C(F)(F)F)oc12
inactive: [1] 2.3% | [2] 0.5% | [3] 0.4%

COc1cc(C2Nc3ccccc3NC3=C2C(=O)CC(c2ccc(OC)c(OC)c2)C3)ccc1O (configuration not stated)
inactive: [1] -5.5% | [2] -0.9% | [3] 0%

CCN(CC)C(=S)SSC(=S)N(CC)CC
inactive: [1] -3.2% | [2] -3.2% | [3] -10.6%

Cc1ccc2c(c1)c(=O)c1c3n2CCN(C(=O)CCl)C3CC1 (configuration not stated)
inactive: [1] -11.4% | [2] -1.3% | [3] -32.4%

CC(=O)NC(Cc1c[nH]c2ccccc12)C(=O)N/N=C/c1ccccc1 (configuration not stated)
inactive: [1] -1.4% | [2] -0.1% | [3] -5.7%

O=c1cc(-c2ccccc2)oc2cc(OCc3ccccc3)cc(O)c12
inactive: [1] -0.8% | [2] -0.6% | [3] -4.8%

CC(=O)NC(NC(=S)N1CCCCCC1)C(Cl)(Cl)Cl (configuration not stated)
inactive: [1] -2.7% | [2] -2.4% | [3] 5.4%

CC(C)C[C@H](NC(=O)NC(C)C)C(=O)O
inactive: [1] 1.1% | [2] 0% | [3] 2.9%

CC(C)c1ccc(NC(=O)CNS(=O)(=O)c2ccc(F)cc2)cc1
inactive: [1] 1.6% | [2] -0.9% | [3] 2.8%

CN1CCN(C2=Nc3ccccc3Oc3ccc(Cl)cc32)CC1
inactive: [1] -0.8% | [2] -1.8% | [3] -3.9%

CC(=O)C1=C(Nc2ccc(C)cc2)CC(C)(O)C(C(C)=O)C1c1ccco1 (configuration not stated)
inactive: [1] 1% | [2] 0% | [3] -2.3%

CC(=O)NC(CC(C)C)C(=O)NC(Cc1ccccc1)C(N)=O (stereo not drawn) (Ac-Leu-Phe-NH2; configuration not given here)
inactive: [1] 3.1% | [2] 0.2% | [3] -1.4%

Cc1ccc([N+](=O)[O-])cc1NC1OC(CO)C(O)C1O (configuration not stated)
inactive: [1] 1.5% | [2] -1.1% | [3] -1.7%

Cc1ccccc1C(=O)Oc1ccc(Sc2ccc(O)cc2)cc1
inactive: [1] -2% | [2] -0.4% | [3] -3.8%

NC(=O)c1cccnc1
inactive: [1] 1.8% | [2] -0.2% | [3] 3%

COc1ccc(/C=C2\CCn3c2nc2cc(C(=O)O)ccc2c3=O)cc1OC
inactive: [1] 1.4% | [2] 1% | [3] 8%

Cc1ccc2c(CC(=O)O)coc2c1
inactive: [1] -2.9% | [2] -1.3% | [3] -1.1%

CC(C)CC(=O)OC1C(N2CCOCC2)c2c(ccc(/C=C/C(=O)N3CCOCC3)c2O)OC1(C)C (configuration not stated)
inactive: [1] 0.5% | [2] -0.5% | [3] -0.5%

c1ccc(Cn2nnc3cnccc32)cc1
inactive: [1] 3.6% | [2] -0.8% | [3] 1.4%

OC[C@H]1O[C@@H](n2cnc3c(Nc4ccccc4)ncnc32)[C@H](O)[C@@H]1O
inactive: [1] 1.4% | [2] -0.2% | [3] -2.1%

O=C(O)CCCCCCNC(=O)c1cncc(O)c1
inactive: [1] -1.8% | [2] 0.2% | [3] 7.5%

O=S(=O)(NCCCCCNS(=O)(=O)c1ccccc1)c1ccccc1
inactive: [1] 0.4% | [2] -0.1% | [3] -0.7%

CCOC(=O)c1cc2cc3ccccc3cc2[nH]1
inactive: [1] 3.4% | [2] -0.1% | [3] 5.8%

COc1ccc(-c2coc3c(CN4CCOCC4)c(O)ccc3c2=O)cc1
inactive: [1] 2.6% | [2] 0.6% | [3] 4.1%

C[C@H](NC(=O)OC(C)(C)C)C(=O)NCC1CCC(C(=O)O)CC1 (some centres not stated)
inactive: [1] 2.7% | [2] -2.2% | [3] -1.1%

Cc1cnc(C(=O)NCCc2ccc(S(=O)(=O)NC(=O)NC3CCCCC3)cc2)cn1
inactive: [1] 0.7% | [2] -0.2% | [3] -0.1%

OCCN(CCO)c1nc(N2CCCCC2)c2nc(N(CCO)CCO)nc(N3CCCCC3)c2n1
inactive: [1] 4.8% | [2] 0.9% | [3] 8.5%

O=C(O)c1ccccc1Nc1cccc(C(F)(F)F)c1
inactive: [1] -4.2% | [2] -0.9% | [3] 1.9%

CCCNC(=O)NS(=O)(=O)c1ccc(Cl)cc1
inactive: [1] 5.6% | [2] -0.4% | [3] -1%

Cn1cc(CN2CCCC(CO)(Cc3cccc(Cl)c3)C2)cn1 (configuration not stated)
inactive: [1] 4.8% | [2] 1.3% | [3] -5.4%

c1ccc2[nH]c(-c3cscn3)nc2c1
inactive: [1] 1.2% | [2] 0.1% | [3] -4%

CC(C)(C)NCC(O)c1cc(O)cc(O)c1 (configuration not stated)
inactive: [1] -5.4% | [2] 0.7% | [3] 3.9%

COc1ccc(Cl)cc1C(=O)NCCc1ccc(S(=O)(=O)NC(=O)NC2CCCCC2)cc1
inactive: [1] -1.1% | [2] -1.6% | [3] -9.4%

CC(C)(C)OC(=O)N1CC(O)CC1C(=O)OCC(=O)c1ccc(Cl)cc1 (configuration not stated)
inactive: [1] -2.2% | [2] -2.3% | [3] 0.1%

O=C(NO)c1ccccc1O
inactive: [1] 3.3% | [2] 2% | [3] -4%

CN(C)CCN(Cc1ccccc1)c1ccccn1
inactive: [1] 2.2% | [2] 0% | [3] -0.2%

NC(N)=NC(=O)Cc1c(Cl)cccc1Cl
inactive: [1] -3.3% | [2] -1.8% | [3] -3.1%

O=C(NNC(=O)c1cccs1)c1ccco1
inactive: [1] 1.9% | [2] -2.8% | [3] 0.2%

O=[N+]([O-])c1ccc2cn[nH]c2c1
inactive: [1] 2.9% | [2] -0.5% | [3] 4%

CC(=O)O[C@]1(C(C)=O)CC[C@H]2[C@@H]3C=C(Cl)C4=CC(=O)CC[C@]4(C)[C@H]3CC[C@@]21C
inactive: [1] -0.5% | [2] -3.3% | [3] -4.2%

CCCCCCCC(=O)OCC(=O)[C@@]1(O)CC[C@H]2[C@@H]3CCC4=CC(=O)CC[C@]4(C)[C@H]3[C@@H](O)C[C@@]21C
inactive: [1] -3.8% | [2] 0.3% | [3] 4.7%
